Source: PubChem BioAssay
AddAB inh – less growth of phage-infected E. coli with AddAB | E. coli expressing H. pylori AddAB, absorbance growth | inhibition, % at 11.9 µM | 330,000 tested, 0.29% active | AID 435030; in the data active = inhibition above about 12%;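 note: 0% = vehicle wells of infected cells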
phage Ecoli inh – E. coli growth loss with phage present; inhibition, % at 11.9 µM; 360,000 tested, 0.26% active; growth absorbance; AID 651602; in the data active = inhibition above about 11%
E coli growth-1 – reduces bacterial viability in AddAB counter-screen | E. coli V3065 growth, OD600 absorbance, 18 h | 330,000 tested, 0.27% active | inhibition, % at 11.9 µM;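 active = inhibition above the campaign's mean inhibition across all tested compounds plus 3 SD, cut at about 9.9% in these data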;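 note: uninfected addAB+ strain grown without phage in ampicillin broth; 0% = DMSO wells and 100% = ciprofloxacin 0.95 µg/ml wells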
Tat transport – blocks Tat-dependent protein export in E. coli; E. coli MC4100 TorA-mCherry Tat export, fluorescence; 340,000 tested, 0.036% active; inhibition, % at 10 µM;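 active = mean replicate inhibition at least 50% and at least half of replicates individually reaching 50%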;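 note: exported cargo escapes ClpAP degradation while cytoplasmic cargo is degraded and loses fluorescence; 0% = median of neutral control wells and 100% = median of NaSCN control wells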
E coli growth-2 – blocks Escherichia coli growth; AID 1053175; OD600, 23 h; hits give low values; 330,000 tested, 0.21% active; OD600 absorbance (no concentration beside the values);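 active = OD600 absorbance below the run mean of sample wells minus 3.6 SD, in any replicate, cut at about 0.56 in these data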
AddAB confirm – growth loss of T4-infected E. coli expressing H. pylori AddAB, confirmed. shares compounds with AddAB inh. E. coli V3065 expressing H. pylori AddAB, T4 phage, OD; T4 phage with gene 2 nonsense mutations. inhibition, % at 11.9 µM. 880 tested, 64% active;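 active = mean inhibition above a set limit taken from the earlier primary screen, cut at about 13% in these data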;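 note: higher means less bacterial growth since AddAB block lets phage replicate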
RecBCD counter – reduces growth of phage-infected RecBCD+ E. coli, AddAB inhibitor counter-screen; shares compounds with AddAB inh; 880 tested, 73% active; E. coli V66 + mutant T4 phage, OD growth; inhibition, % at 11.9 µM; AID 488955;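 active = mean inhibition above the mean of solvent-only control wells plus 3 SD, cut at about 4% in these data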;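 note: optical density read after an 18 h incubation at 37 °C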
Bact viability – counter-screen: bacterial growth inhibition. inhibition, % at 11.9 µM. 880 tested, 35% active. bacterial viability, absorbance (AddAB counterscreen). shares compounds with AddAB inh; in the data active = inhibition above about 25%
RecBCD conf – confirmation: growth loss of phage-infected RecBCD+ E. coli (RecBCD inhibitor screen); shares compounds with phage Ecoli inh; E. coli V66 + T4 2- phage, growth OD; inhibition, % at 11.9 µM; 890 tested, 45% active;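 active = mean inhibition over triplicates exceeding the hit threshold derived in the original primary screen, cut at about 11% in these data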
Ecoli viability – bacterial viability inhibition counter-screen for RecBCD; shares compounds with phage Ecoli inh; E. coli viability, absorbance (OD) growth; inhibition, % at 11.9 µM; 890 tested, 29% active; in the data active = inhibition above about 20%;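 note: E. coli strain V66 grown with compound alone and no phage infection; 0% = bacteria with DMSO vehicle only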
AddAB phage OD – growth loss of phage-infected AddAB E. coli, RecBCD counter-screen | shares compounds with phage Ecoli inh | E. coli expressing H. pylori AddAB + T4 phage, OD growth; gene 2 mutant T4, recBCD-deleted host | inhibition, % at 11.9 µM | 890 tested, 45% active;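 active = mean inhibition above the solvent-only control wells' mean plus 3 SD, cut at about 22% in these data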;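 note: higher means less bacterial growth from phage killing when AddAB is blocked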
* hit, by the source's call. Sampled rows, rich in hits. Any-hit rate of the full collection: about 0.5%.

Screening CC(=O)N1N=C(c2cccc(NS(C)(=O)=O)c2)CC1c1cccs1 (stereo unspecified) returned AddAB inh -0.4, phage Ecoli inh 3.5, E coli growth-1 -1.8, Tat transport -6.1 and E coli growth-2 0.676.
`COc1cccc(/C=N/Nc2ccc([N+](=O)[O-])cn2)c1O` gave AddAB inh 26.1*, phage Ecoli inh 17.7*, E coli growth-1 22.2*, Tat transport -0.8, AddAB confirm 21.2*, RecBCD counter 17.0*, Bact viability 17.9, RecBCD conf 12.1*, Ecoli viability 18.2 and AddAB phage OD 16.5.
`O=C(Cn1cnc2ccccc21)Nc1ccc2c(c1)OCCCO2` gave AddAB inh 17.5*, phage Ecoli inh 15.9*, E coli growth-1 13.4*, Tat transport -6.8, E coli growth-2 0.61, AddAB confirm 22.9*, RecBCD counter 16.1*, Bact viability 19.5, RecBCD conf 11.8*, Ecoli viability 12.6 and AddAB phage OD 17.6.
`O=C(NNC(=O)c1ccccc1O)c1ccc(Cl)c(S(=O)(=O)N2CCc3ccccc32)c1` gave AddAB inh 19.1*, phage Ecoli inh 15.9*, E coli growth-1 14.1*, Tat transport -3.8, E coli growth-2 0.666, AddAB confirm 1.4, RecBCD counter 8.3*, Bact viability -0.2, RecBCD conf 4.2, Ecoli viability 7.2 and AddAB phage OD 8.5.
For O=C(NCCC1=CCCCC1)C1CCN(S(=O)(=O)c2ccccc2)CC1 the results were AddAB inh -2.2, phage Ecoli inh 3.5, E coli growth-1 -2.6, Tat transport -2.4 and E coli growth-2 0.686.
`O=C(O)CC1c2cc(F)ccc2S(=O)(=O)N1C1CCCCC1` (stereo unspecified) gave E coli growth-2 0.65.
Screening CC(=O)N1CCc2c(sc(NC(=O)c3ccc([N+](=O)[O-])o3)c2C#N)C1 returned phage Ecoli inh 7.8, Tat transport 2.8 and E coli growth-2 0.67.
For Cc1nc2ccccc2n1/N=C/c1ccc([N+](=O)[O-])o1 the results were AddAB inh 100.4*, phage Ecoli inh 12.5*, E coli growth-1 97.6*, Tat transport -6.6, AddAB confirm 102.7*, RecBCD counter 25.4*, Bact viability 103.2*, RecBCD conf 10.3, Ecoli viability 12.7 and AddAB phage OD 100.2*.
`CCOc1ccc(NC(=O)C2CCCN(S(=O)(=O)c3cnc[nH]3)C2)cc1` (stereo unspecified) gave AddAB inh 0.0, E coli growth-1 0.3, Tat transport -2.2 and E coli growth-2 0.688.
Cc1[nH]c(=O)[nH]c(=O)c1CSc1nnc(C(CC(C)C)NC(=O)OC(C)(C)C)o1 (stereo unspecified) was read as E coli growth-2 0.72.
CCn1nc(C(=O)O)c(=O)c2cc3c(cc21)OCO3 was read as AddAB inh 96.2*, phage Ecoli inh 53.3*, E coli growth-1 97.8*, Tat transport 28.1, E coli growth-2 0.058*, AddAB confirm 98.6*, RecBCD counter 97.8*, Bact viability 101.2*, RecBCD conf 90.2*, Ecoli viability 98.6* and AddAB phage OD 98.6*.
`O=c1c2cc(Br)ccc2nc(-c2ccc(Cl)cc2)n1O` gave AddAB inh -3.4, phage Ecoli inh -5.5, E coli growth-1 -5.3, Tat transport -5.2 and E coli growth-2 0.566.
`COc1cc(/C=C/C(=O)O)ccc1O` gave AddAB inh 2.7, phage Ecoli inh 2.2, E coli growth-1 0.7, Tat transport 3.7 and E coli growth-2 0.774.
`CC(=O)c1cn(CC(=O)Nc2ccc(C)cc2)c2ccccc12` gave AddAB inh 14.4*, phage Ecoli inh 11.2*, E coli growth-1 11.1*, Tat transport -9.4, E coli growth-2 0.718, AddAB confirm 0.1, RecBCD counter 2.4, Bact viability 0.6, RecBCD conf 3.3, Ecoli viability 8.0 and AddAB phage OD 4.0.
Screening Cc1cc(=O)[nH]c(N/N=C/c2ccccn2)n1 returned AddAB inh 18.2*, phage Ecoli inh 18.8*, E coli growth-1 12.8*, Tat transport -9.5, AddAB confirm 9.8, RecBCD counter 20.1*, Bact viability 8.9, RecBCD conf 6.5, Ecoli viability 16.0 and AddAB phage OD 13.1.
Cc1ccc(C(C)C)c(OCc2ccc(C(=O)N/N=C/c3cccc(O)c3O)cc2)c1 was read as AddAB inh 16.2*, phage Ecoli inh 22.4*, E coli growth-1 14.1*, Tat transport 2.1, AddAB confirm 15.6*, RecBCD counter 16.2*, Bact viability 9.4, RecBCD conf 8.5, Ecoli viability 11.3 and AddAB phage OD 14.4.
For O=C(Nc1cc(Cl)ccc1-n1cncn1)c1ccc([N+](=O)[O-])o1 the results were AddAB inh 99.0*, phage Ecoli inh 16.1*, E coli growth-1 32.3*, Tat transport -7.4, E coli growth-2 0.578, AddAB confirm 92.2*, RecBCD counter 11.7*, Bact viability 56.6*, RecBCD conf 9.5, Ecoli viability 12.5 and AddAB phage OD 98.4*.
CCN(CC)c1ccc(/C=N/NC(=S)NCc2ccccc2)c(O)c1 was read as AddAB inh 12.4*, phage Ecoli inh 13.5*, E coli growth-1 15.4*, Tat transport 0.6, AddAB confirm 9.1, RecBCD counter 14.0*, Bact viability 15.9, RecBCD conf 8.7, Ecoli viability 9.5 and AddAB phage OD 20.2.
`Cn1c(Cl)c(C=NOC(=O)C(C)(C)C)c2ccccc21` gave E coli growth-2 0.693.
